Screens (PubChem BioAssay)
GLD-1 TGE inh = GLD-1/TGE RNA complex disruptors, primary screen, biochemical, fluorescence polarization | purified GLD-1 + fluorescein TGE RNA | inhibition, % at 5.96 µM | 320,000 compounds, 0.44% hits | AID 2280, 2010;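 active = percent inhibition above a per-plate cutoff, the plate mean of test compounds plus 3 SD, cut at about 30% in these data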;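 note: 0% = DMSO wells with GLD-1 and probe and 100% = wells lacking GLD-1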
Target sequence (Q17339 whole entry, looked up): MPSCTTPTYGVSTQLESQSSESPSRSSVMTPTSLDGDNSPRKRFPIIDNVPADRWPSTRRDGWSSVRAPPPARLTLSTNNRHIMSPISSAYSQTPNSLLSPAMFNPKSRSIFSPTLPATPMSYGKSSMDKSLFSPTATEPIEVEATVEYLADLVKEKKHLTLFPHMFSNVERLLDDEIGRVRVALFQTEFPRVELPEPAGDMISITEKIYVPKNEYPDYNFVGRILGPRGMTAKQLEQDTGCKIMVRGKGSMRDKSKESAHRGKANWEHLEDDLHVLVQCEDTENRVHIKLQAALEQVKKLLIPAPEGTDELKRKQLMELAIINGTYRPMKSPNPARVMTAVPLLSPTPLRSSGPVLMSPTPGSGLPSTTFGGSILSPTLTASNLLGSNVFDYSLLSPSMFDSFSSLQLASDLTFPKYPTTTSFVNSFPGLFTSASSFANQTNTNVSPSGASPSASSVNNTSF
E coli Lon inh = inhibitors of E. coli Lon protease, primary screen, biochemical, fluorescence polarization; purified E. coli Lon protease; inhibition, % at 7.94 µM; 360,000 compounds, 0.42% hits; AID 602123, 2011; in the data active = inhibition above about 13%, passing the limit was not always enough;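 note: 0% = enzyme with probe and DMSO and 100% = no enzyme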
EBV gp42 block = Epstein-Barr virus gp42 inhibitors, primary screen, biochemical, uHTS, fluorescence polarization. Glycoprotein 42 (Epstein-Barr virus (strain AG876)), Q1HVG2. Fluorescence polarization binding assay, mP read-out. inhibition, % (tested at 21.74 µM). 220,000 compounds, 0.42% hits; in the data active = inhibition above about 50%
Target sequence (Q1HVG2 whole entry, looked up): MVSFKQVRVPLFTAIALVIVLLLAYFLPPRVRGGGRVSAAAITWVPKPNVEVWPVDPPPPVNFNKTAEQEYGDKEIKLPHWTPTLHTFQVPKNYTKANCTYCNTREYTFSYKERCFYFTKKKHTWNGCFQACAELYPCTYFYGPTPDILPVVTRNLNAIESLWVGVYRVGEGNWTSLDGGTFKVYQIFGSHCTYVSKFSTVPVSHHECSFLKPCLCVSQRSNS
MEX-5 binding = MEX-5 zinc finger RNA-binding disruptors – biochemical, C. elegans, fluorescence polarization, MLPCN library, primary screen; Zinc finger protein mex-5 (Caenorhabditis elegans), Q9XUB2; MEX-5/FITC-TCR2 RNA binding; hits give low values; activity score (negative = inhibition of binding), % at 10 µM; 300,000 compounds, 0.38% hits; AID 1832, 2009;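 active = inhibition past about -25% in most replicates, and total fluorescence under double the plate's negative control median, limit read from the data; inconclusive = replicates evenly split on the limit, or fluorescence at least double controls; inactive = too little inhibition in most replicates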;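 note: 0% = DMSO and -100% = 5 µM competing unlabeled TCR2 RNA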
MCL1-BIM inh = inhibitors of MCL1 binding to BIM-BH3, primary screen, biochemical, fluorescence polarization. 320,000 compounds, 0.68% hits. GST-MCL1 / FITC-Bim-BH3 fluorescence polarization. Induced myeloid leukemia cell differentiation protein Mcl-1 (Homo sapiens), Q07820. inhibition, % at 10.9 µM;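 active = inhibition above the mean inhibition of all tested compounds plus 3 SD, set per campaign, cut at about 40% in these data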;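 note: 0% = DMSO wells and 100% = unlabeled Bim-BH3 peptide control; higher means more loss of mP so more displacement of Bim peptide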
Bcl-xL primary = inhibitors of human Bcl-xL, primary screen, biochemical, fluorescence polarization, HTS | GST-Bcl-xL / FITC-Bim BH3 peptide fluorescence polarization | inhibition, % at 10.9 µM | 320,000 compounds, 0.7% hits;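 active = inhibition above the mean of all tested compounds plus 3 SD, cutoff set per campaign, cut at about 30% in these data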;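 note: 0% = DMSO wells and 100% = unlabeled Bim-BH3 peptide competitor; inhibitors lower millipolarization by displacing the labeled peptide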
eLon confirm = E. coli Lon protease inhibitor retest, confirmation, biochemical, fluorescence polarization; shares compounds with E coli Lon inh; inhibition, % at 7.94 µM; AID 602230, 2012; purified E. coli Lon; 1,400 compounds, 31% hits; in the data active = inhibition above about 16%;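 note: 0% = enzyme with probe and DMSO and 100% = no enzyme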
Active calls of the source: *; ? = inconclusive; · = no result shown; + = active, no number. An excerpt weighted towards active compounds, which were near 1.4% of everything screened.

SMILES	GLD-1 TGE inh	E coli Lon inh	EBV gp42 block	MEX-5 binding	MCL1-BIM inh	Bcl-xL primary	eLon confirm
CC(=O)[C@@]1(O)Cc2c(O)c3c(c(O)c2[C@H](O[C@H]2C[C@H](N)[C@H](O)[C@H](C)O2)C1)C(=O)c1ccccc1C3=O	·	+	·	·	·	·	+
Fc1ccc2nc(Nc3ccccc3)sc2c1	-1.9	15.2*	3.9	·	3.1	6.0	5.6
Cc1cc(C(=O)CSc2nnc(-c3ccncc3)n2-c2ccccc2)c(C)n1C	16.2	18.7*	6.3	-0.6	10.2	12.0	-73.2
COCCn1nnnc1CN(Cc1ccco1)Cc1cc2cc3c(cc2[nH]c1=O)OCO3	-8.6	22.7*	-15.6	0.8	-2.5	-4.8	6.1
COc1cccc2c1C(=O)c1c(O)c3c(c(O)c1C2=O)C[C@@](O)(C(=O)CO)C[C@@H]3OC1CC(N)C(O)C(C)O1 (stereo not given in full)	·	+	·	·	·	·	+
CSc1ccccc1NC(=O)CN(C)C(=O)C1CCN(C(=O)Nc2ccccc2)CC1	-0.6	9.3	·	1.5	0.1	4.4	·
Cc1ccc2c(c1)=C(c1sc(N(C)c3ccc(O)cc3)nc1O)C(=O)N=2	-7.4	-15.6	·	0.7	10.7	7.6	·
COc1cc(C(=O)OCC(=O)Nc2ccccc2C(=O)NC2CC2)c([N+](=O)[O-])cc1OC	-8.0	34.7*	·	·	-0.8	-1.3	-37.3
Cc1cc(C)c2c(N)c(C(=O)c3ccc(Cl)c(Cl)c3)sc2n1	3.9	-4.6	16.5	0.0	3.4	0.3	·
COc1ccc(C(=O)c2sc3nc(-c4ccc(OC)cc4)ccc3c2N)cc1	-18.3	-23.1	-0.5	-15.6	-20.8	-4.3	·
O=S(=O)(c1ccc(F)cc1)N1CN(Cc2ccco2)c2nc3ccccc3nc21	19.9	44.0*	10.6	1.0	24.1	28.1	-37.4
OCC[C@@H]1C[C@H](O)[C@@H](O)[C@]2(OCc3cc(C(F)(F)F)ccc32)O1	·	1.8	·	·	·	·	·
O=C(/C(=C/O)N=Nc1ccccc1)c1cccs1	1.5	21.8*	2.2	-2.8	3.3	0.9	11.9
Cc1ccc(/C=c2/sc3nnc(-c4ccccc4Cl)n3c2=O)o1	2.4	-15.3	-15.2	0.0	10.6	9.9	·
COc1cc([N+](=O)[O-])ccc1NC(=O)Oc1ccc(NC(C)=O)cc1	-1.3	4.3	-17.6	1.7	8.2	5.4	·
COCCn1nc2cc(C(=O)NCc3cc(C(F)(F)F)cc(C(F)(F)F)c3)ccc2c1OC	1.1	20.9*	-12.3	0.1	4.2	2.9	-7.8
N#Cc1ccc(S(=O)(=O)NC2CC2)cc1	2.2	19.6*	·	-0.8	2.0	3.0	41.6*
O=C(c1ccccc1NS(=O)(=O)c1cccs1)N1CCCC1	6.0	19.9*	-4.0	2.3	-2.6	5.9	-5.0
CC1CC(C)CN(CCCNC(=O)CN2C(=O)COc3ccc(S(=O)(=O)N4CCOCC4)cc32)C1 (stereo not given)	1.3	4.3	·	1.1	-2.2	5.5	·
O=C(COC(=O)C1CC(O)CN1S(=O)(=O)c1ccc(Cl)cc1)c1cccc(Cl)c1 (stereo not given)	1.9	71.8*	3.9	-7.3	3.8	5.9	-19.1
COCc1cc(=O)n2[nH]c(-c3ccco3)cc2n1	11.4	6.3	-5.9	-2.2	2.7	-0.5	·
O=C(CCc1ccccc1)NNC(=O)Nc1ccc(F)c(Cl)c1	-7.6	-2.8	·	4.9	8.7	3.4	·
CCOc1ccccc1N(CC)C(=O)c1ccc2c(=O)n3c(nc2c1)CCCCC3	4.8	20.9*	·	3.1	1.1	2.3	-3.2
Cc1cc([N+](=O)[O-])cnc1N1CCOCC1	-4.6	-2.9	-8.8	1.2	-7.7	2.6	·
CC(=O)n1c(=O)oc2ccccc21	4.0	10.6	·	0.6	2.0	3.2	·
SMILES	GLD-1 TGE inh	E coli Lon inh	EBV gp42 block	MEX-5 binding	MCL1-BIM inh	Bcl-xL primary	eLon confirm
N#Cc1c2c(c(=S)n(-c3ccccc3)c1N)CCCC2	23.7	34.2*	15.4	-15.2	33.4	34.7*	22.8*
O=C(NCc1cccnc1)C1Cc2c(-c3ccc(Cl)cc3)ccnc2O1 (stereo not given)	·	-4.5	·	·	·	·	·
Cc1cccc(C)c1OCc1cc(C(=O)N2CCC(c3ccccc3)CC2)no1	-0.3	20.9*	·	-0.9	3.8	-1.4	16.8*
NC(=O)C(=O)N/N=C/c1c2ccccc2cc2ccccc12	-11.4	-18.8	·	-11.2	-9.2	-3.1	·
CCCn1c(NC(=O)CSCC(=O)Nc2cc(C)on2)nc2ccccc21	2.2	21.6*	·	-1.0	-9.6	-8.9	-4.1
CCC(=O)NCCn1ccc2ccccc21	0.4	-5.4	-1.4	-2.6	3.2	1.8	·
CSc1ccccc1NC(=O)CSc1nnnn1-c1ccccc1SC	9.5	-4.9	-10.5	-4.2	-2.4	5.1	·
COc1cc([N+](=O)[O-])ccc1NC(=O)CN1CCc2cc(OC)c(OC)cc2C1	·	42.3*	·	0.7	·	·	5.8
COc1cccc2c1C(=O)c1c(O)c3c(c(O)c1C2=O)CC(O)(C(C)=O)CC3OC1CC(N(C)C)C(O)C(C)O1 (stereo not given)	·	+	·	·	·	·	+
CCc1nnc(NC(=O)C2c3ccccc3Oc3ccccc32)s1	4.7	19.0*	-0.5	2.5	-6.1	-0.3	-31.9
CCCCn1nnnc1SCC(=O)Nc1cccc(C)n1	-1.1	8.9	-20.9	3.1	0.9	5.1	·
O=C1c2ccccc2S(=O)(=O)N1CC(O)Cn1ccc2ccccc21 (stereo not given)	16.1	112.1*	-3.7	-11.1	21.4	24.4	45.1*
O=C1CCCCN1CCc1c[nH]c2ccccc12	6.1	13.7*	-5.9	-0.6	-3.0	1.6	-2.0
Cc1cc(Br)cn2c(Cc3ccsc3)c(-c3ccccc3)nc12	·	23.8*	·	·	·	·	3.2
COc1ccc(CCC(=O)Nc2ccc(OC)c(S(=O)(=O)N3CCCCC3)c2)cc1	0.8	-3.5	·	·	-8.7	-4.3	·
CN(C(=O)c1ccc(NC(=O)Cc2ccc(NC(=O)C3CCCN(C(=O)CCc4ccccc4)C3)cc2)cc1)C1CC1 (stereo not given)	5.0	-4.6	·	·	-0.1	2.0	·
Cc1cccn2c(=O)c3cc(C(=O)NC(C)C)c(=N)n(Cc4ccncc4)c3nc12	-1.6	-0.3	-6.6	-18.2	1.6	0.8	·
COc1ccc2nc3n(c(=O)c2c1)-c1ncccc1C(=O)NC3Cc1ccccc1 (stereo not given)	·	0.0	·	·	·	·	·
O=C(Nc1ccc([N+](=O)[O-])cc1)c1cc(-c2ccccn2)nc2c(Cl)cccc12	6.1	0.0	1.0	-0.1	3.9	2.3	·
